# Unmarked numbers belong to inactive results. How the calls were made is not given here.
# B1: design_607_777643b9-bd23-49d1-80ae-2b1434974efa_21_dldesign_0_cycle1_af2pred (protein)
# chain: MEVEKLRKKAVEEAKKGGLGTPEEAREKRKKAEELLKEMKKAGATEEEVAKAATEAAEAYVEAKNEKYLKE
# B2: design_607_777643b9-bd23-49d1-80ae-2b1434974efa_37_dldesign_0_cycle1_af2pred (protein)
# chain: SSNKETADAIRDAVKAAQEVGKLAKEKLSPEEAKAVADELNKAIFDLVDTAASEGVDGAKAAAADVKAKVEKLKKEIAAKAAAA
# B3: design_607_777643b9-bd23-49d1-80ae-2b1434974efa_139_dldesign_0_cycle1_af2pred (protein)
# chain: NEEQKKLAEEAIEEIKRLQEKAFDAVGAGDIEEAKKYLEEMEKVAKETAAKVPPEYAKKVLEALEKAKKAVESAIKAAEENEK
# B4: design_607_777643b9-bd23-49d1-80ae-2b1434974efa_278_dldesign_0_cycle1_af2pred (protein)
# chain: SSLTLEASKKSGEAYFLLNEAEFLAKKKGDEETAKKAEEARKKLKEKLDAAKTGAEKLAAALEGLKEAEKIYKEALE
# B5: design_607_777643b9-bd23-49d1-80ae-2b1434974efa_280_dldesign_0_cycle1_af2pred (protein)
# chain: GAEKEKAEKIAKEKLAEGKKLAEEAKKGTPEEAKKKRKEFLEELKKLAKEGTPYLAKLLAKVAAEVSEAFAEAYAEALRK
# B6: design_607_777643b9-bd23-49d1-80ae-2b1434974efa_321_dldesign_0_cycle1_af2pred (protein)
# chain: SKIYEEKKKEIEEAAEKAKELAKKDPEKGRKYLKEKNKKFKEFVEKLKADPKTKADAEKILKEASKKSAEVYEVIAEEEQKKRRE
# B7: design_607_777643b9-bd23-49d1-80ae-2b1434974efa_351_dldesign_0_cycle1_af2pred (protein)
# chain: SEEEAKKLAEEAAKKAREAAEEAEKLAKEAEKIGNKKIANKLYAYAERLKNVAESVELHAGDKEYAEKGLEVTEKLRKKAKELYKEAK
# B8: design_607_777643b9-bd23-49d1-80ae-2b1434974efa_529_dldesign_0_cycle1_af2pred (protein)
# chain: NLGEKASKATKVLVDAAKEIAKKAGEEAKAKAAAALVTLFSLFEDPEKAAKEAKALVPEKAKPIVEKAAKEADKLLN
# B9: design_607_777643b9-bd23-49d1-80ae-2b1434974efa_640_dldesign_0_cycle1_af2pred (protein)
# chain: AETEKKIKELEKKAHDAYQKAAEYYHDKNLKEAGDLYRKAAKLYAEAAKALAKGEEAPKAEEYEAKAKAYEEEAQKLKA
# B10: design_607_777643b9-bd23-49d1-80ae-2b1434974efa_648_dldesign_0_cycle1_af2pred (protein)
# chain: SEEERRRREEAYRELSEALREARELGKRLKEAGADPEVIKRLSELLAEISETLAELRAGLANEEEIERAKEAAREALELAREELERL
# B11: design_607_777643b9-bd23-49d1-80ae-2b1434974efa_649_dldesign_0_cycle1_af2pred (protein)
# chain: DAAKAAAKAFAAGAIKLAEKLAKEYPEIAATMKEAIAAAKEAAKLADTDAAAGKAAASAANFTVLEAYAEAKA
# B12: design_607_777643b9-bd23-49d1-80ae-2b1434974efa_665_dldesign_0_cycle1_af2pred (protein)
# chain: MKETEEEIKKIEEEAKELAEKGKEKSVEEFKKEMVKFIFSLADEGAHPEAISSAARIAKESYEKLKKKEEEEKK
# B13: design_607_777643b9-bd23-49d1-80ae-2b1434974efa_839_dldesign_0_cycle1_af2pred (protein)
# chain: AAAAAKAQADAILADAKAKAAEALKKDPKTGAEEAAKIYRAAAAKLRALGAEVADDPEAVAYLSKVAAELYELAAEYASKAARL
# B14: design_607_777643b9-bd23-49d1-80ae-2b1434974efa_981_dldesign_0_cycle1_af2pred (protein)
# chain: MAEEAKKKLEQAAKLMAIAYETLAAGERGLATPEELKEAAKKAEEAAKLAKEVGKVTPEKEYYEKAAKRAEKVAKRLKELAKKIEE
# B15: design_607_777643b9-bd23-49d1-80ae-2b1434974efa_1068_dldesign_0_cycle1_af2pred (protein)
# chain: MKKKASELMHEAYELAALAEAYPENAEEYYKKAKEYGEEAVKEAEKYDPEYGKKAKERAEKVTKRAKEAVEKYKKEK
# B16: design_607_777643b9-bd23-49d1-80ae-2b1434974efa_1186_dldesign_0_cycle1_af2pred (protein)
# chain: KEAEIKAEAQALIDAVRAAAAAAVALAADPAAARALLTAAIGKVLEGSKEAASLALPEAVAIAREAGAAAEAAHAAAA
# B17: design_607_777643b9-bd23-49d1-80ae-2b1434974efa_1207_dldesign_0_cycle1_af2pred (protein)
# chain: AVAEAAQYAQEARQYAAEAEYLGKKYGKKNKEIKKYAEKAKEAAKKAREAAKKGDLEAAKEYAKKAKELAEKAEELAKKEEE
# B18: design_607_777643b9-bd23-49d1-80ae-2b1434974efa_1231_dldesign_0_cycle1_af2pred (protein)
# chain: AEEEKKKKEEEKKRTAENKALAYEEAARHAMEQGEKGSPEQRPAAVERAREFAKRAIEADPKKGAELLKEVEAFAAKWEEEA
# B19: design_607_777643b9-bd23-49d1-80ae-2b1434974efa_1238_dldesign_0_cycle1_af2pred (protein)
# chain: SLKEALLEEAKEAIKAAKAGDASKVAAETLEMRSAAEALAKDDEEAKKFAEKTRKALELLRKDPEKGLKYAEEVAKEIIKAIE
# Target: VTCN1, Q7Z7D3
# Sequence (Q7Z7D3 whole entry): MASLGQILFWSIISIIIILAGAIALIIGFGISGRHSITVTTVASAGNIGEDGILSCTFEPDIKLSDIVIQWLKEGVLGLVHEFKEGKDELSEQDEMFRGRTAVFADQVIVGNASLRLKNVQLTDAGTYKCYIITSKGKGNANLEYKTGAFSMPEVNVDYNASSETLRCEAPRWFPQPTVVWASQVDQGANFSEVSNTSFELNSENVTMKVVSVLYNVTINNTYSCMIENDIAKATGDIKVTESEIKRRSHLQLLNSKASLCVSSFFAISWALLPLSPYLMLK
row,Binder,binding in a display sort
1,B1,not found
2,B2,not found
3,B3,not found
4,B4,not found
5,B5,not found
6,B6,not found
7,B7,not found
8,B8,not found
9,B9,not found
10,B10,not found
11,B11,not found
12,B12,not found
13,B13,not found
14,B14,not found
15,B15,not found
16,B16,not found
17,B17,not found
18,B18,not found
19,B19,not found

# Source: article PMC13494018
